In the library only some 5.7% were active in any assay of this set; here they are far more common.
B2AR arrestin = agonists driving beta-arrestin recruitment to human beta2-adrenergic receptor | beta-arrestin recruitment to beta2AR, cell-based reporter | Potency, µM (doses to about 46.1 µM), actives largely listed as activators | 330,000 compounds, 0.02% hits | AID 492947; also: nearly all actives have a fitted effect of over 65% in size
NPSR antag = antagonists of human neuropeptide S receptor cAMP signaling; CHO-NPSR cells, cAMP TR-FRET, antagonist mode; Potency, µM (doses to about 38.3 µM), actives largely listed as inhibitors; 220,000 compounds, 1% hits; also: nearly all actives have a fitted effect of over 50% in size
Target sequence (Q6W5P4 whole entry, looked up): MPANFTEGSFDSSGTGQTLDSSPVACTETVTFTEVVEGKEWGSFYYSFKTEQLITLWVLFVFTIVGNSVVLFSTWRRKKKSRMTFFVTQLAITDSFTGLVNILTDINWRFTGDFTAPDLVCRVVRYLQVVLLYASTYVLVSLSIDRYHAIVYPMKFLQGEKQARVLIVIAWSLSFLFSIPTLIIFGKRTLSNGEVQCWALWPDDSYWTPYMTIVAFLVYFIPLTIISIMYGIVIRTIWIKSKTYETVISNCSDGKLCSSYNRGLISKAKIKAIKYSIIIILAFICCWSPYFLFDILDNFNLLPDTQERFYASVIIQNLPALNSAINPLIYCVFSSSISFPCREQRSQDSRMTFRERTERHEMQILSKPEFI
RORg inh = inhibitors of mouse ROR gamma transcriptional activity; 310,000 compounds, 5.4% hits; Potency, µM (series often up to 53.6 µM), usual class: inhibitors; Drosophila S2 Gal4-RORgamma UAS-luciferase reporter, 20 h; P51450; also: nearly all actives have a fitted effect of over 60% in size
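Using a luciferase readout, inhibitors were identified by reduced reporter activity in Drosophila cells coexpressing a copper-inducible Gal4–ROR gamma fusion and UAS-driven Photinus luciferase, incubated 20 hr after 700 uM copper sulfate.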
Gal4-VP16 FLuc = counter-screen for ROR gamma inhibitors: Gal4-VP16 reporter; Drosophila S2 Gal4-VP16 UAS-luciferase, luminescence, 20 h; Potency, µM (doses to about 53.6 µM), most hits filed as inhibitors; 310,000 compounds, 3.5% hits; AID 2546;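 also: Gal4-VP16 expression switched on by copper sulfate through the metallothionein promoter; nearly all actives have a fitted effect of over 50% in size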
Numbers stand for hits; 0 = inactive; ? = inconclusive; - = not tested or not shown; ! = a repeat was not active; [ ] = dose if it differs, or a comment. Calls follow the shape of the dose curve; as a rule, active = well fitted curve in the direction sought with a large enough effect; inconclusive = small, poorly fitted or top-dose-only effect, or another doubt; inactive = no such curve, though single readings can be large; an effect the other way counts as inactive or inconclusive.

SMILES	B2AR arrestin	NPSR antag	RORg inh	Gal4-VP16 FLuc
C=CCNC(=S)Nc1ccc(C)cc1[N+](=O)[O-]	0	0	?	0
Cn1cc(O)nc1NC(=O)Nc1cccc(Cl)c1	-	-	?	0
Cc1cc[n+](-c2ccccc2)c2ccccc12	0	0	0	11µM
Cc1cc2nc(CCN(Cc3cccnc3)C(=S)Nc3ccccc3)[nH]c2cc1C	0	0	14.1µM	0
COC(=O)c1ccc(NC(=O)CSC2=NC(=O)C(c3ccccc3)C(=O)N2)cc1 (stereo not drawn)	0	0	0	0
CC(=O)c1ccc(Sc2nnnn2-c2ccccc2)c([N+](=O)[O-])c1	0	0	8.9µM	11µM
COC(=O)C1=C[C@@H](C(=O)OC)C2C3=C(C(=O)[C@@]2(C)NC(=O)c2ccccc2)[C@H](C)[C@@H]2C(=O)NC(=O)[C@@H]2[C@@H]3C1 (stereo partly drawn)	-	-	0	0
COc1ccc(N(C(=O)CCl)C(C(=O)NCCc2ccccc2)c2cccs2)cc1Cl (stereo not drawn)	0	?	11µM	0
COCCn1c(=O)c(-c2ccc(OC)cc2)nc2cnc(N3CCN(C)CC3)nc21	-	-	0	0
CCCNCC(O)Cn1c2ccccc2n2c(=O)cc(C)c(C#N)c12 (stereo not drawn)	0	0	0.71µM	0
Cc1ccc(/C=N/n2c(-c3cccs3)n[nH]c2=S)cc1	0	?	2µM	?
Cc1ccc(/C=C/C2=Cc3c(sc(NC(=O)CSc4n[nH]c(N)n4)c3C#N)C(C)(C)C2)o1	0	0	0	0
COc1cccc(OCCn2cc(C(C)=O)c3ccccc32)c1	0	-	?	?
O=C(Nc1ccc(F)cc1)c1nc(S(=O)(=O)Cc2ccccc2)ncc1Cl	0	-	0	7.94µM
NNc1nc2sc3c(c2c(=O)[nH]1)CCc1ccccc1-3	0	0	15.8µM	17.8µM
CCOC(=O)CCN1C(=O)[C@H]2[C@H]3[C@H](O)[C@H](O)C/C(=N/NC(=O)OCC)[C@@H]3CC[C@@H]2C1=O	-	-	0[10 µM]	0[10 µM]
COc1ccc(/C=C/C(=O)NC(=S)Nc2ccccc2)cc1OC	0	-	10µM	?
CN(C)c1ccnc(-c2ccccc2C(F)(F)F)n1	-	-	0	0
COC(=O)N/N=C/c1cc(C)n(-c2ccccc2)c1C	0	0	0	0
CC[C@H]1C2=C3C(CC[C@H]4C(OCc5ccc(F)cc5C(F)(F)F)OC[C@](C)([C@@H]34)N(C(=O)OC(C)(C)C)C2)C(COC)C1COC (stereo partly drawn)	-	-	0	0
CCCNC(=S)Nc1cc2oc3ccccc3c2cc1OC	0	-	4.47µM	7.08µM
Cc1ccsc1/C=N/n1c(-c2ccco2)n[nH]c1=S	0	0	0	0
COC(=O)[C@@H](NC(=O)O[C@H]1C(=O)c2cc(OC)ccc2O[C@@H]1c1ccc(OC)c(Br)c1)C(C)C	-	-	0	0
Cc1cccc(NC(=S)NCC23C=CC(O2)C2C(=O)N(c4ccc(Cl)cc4)C(=O)C23)c1 (stereo not drawn)	0	0	0[10 µM]	?
N#CCCn1cc(C=C(C#N)C#N)c(-c2ccc(-c3ccccc3)cc2)n1	0	0	?	20µM
SMILES	B2AR arrestin	NPSR antag	RORg inh	Gal4-VP16 FLuc
O=S1(=O)N=C(N/N=C/c2ccco2)c2ccccc21	0	0	7.9µM	?
O=C1NCN(c2ccccc2)C12CCN(CCCC(c1ccc(F)cc1)c1ccc(F)cc1)CC2	0	13µM	13µM!	18µM!
CCC1CCCCN1CCn1c(=S)[nH]c2cc(OC)c(OC)cc2c1=O (stereo not drawn)	0	0	10µM	0
NS(=O)(=O)c1ccc(CCNCc2cc(Br)ccc2OCc2ccccc2F)cc1	0	0	0	13µM
Cc1ccc(Cl)cc1NC(=S)N(CCN(C)C)C(C)c1ccccn1 (stereo not drawn)	0	0	10µM	0
O=C(Cc1ccccc1)NCc1ccncc1	0	0	6.3µM	?
CCCCN1CN(Cc2ccccc2)CNC1=S	0	0	4.5µM	5µM
CC(C)C[C@H](NC(=O)c1nc[nH]c1C(=O)NCCNC(=O)OC(C)(C)C)C(=O)CNCCNC(=O)c1[nH]cnc1C(=O)N[C@@H](C)C(=O)OC(C)(C)C	0	-	-	-
COc1ccc(OC)c(NC(=S)Nc2ccccc2)c1	0	-	?	20µM
CC1SC(C)C(=O)N(CC(=O)NC2CCCCC2)C1=O (stereo not drawn)	0	0	0	0
Cc1cccc(NC(=S)NCCc2ccccc2)n1	0	0	0.56µM	3.2µM
Cc1ccc2oc(=O)c(/C=C(\O)c3sc(C)nc3C)nc2c1	0	0	?	?
CCOC(=O)C1CCN(C(=O)c2ccc3nc(-c4ccc(OC)cc4)c(-c4ccc(OC)cc4)nc3c2)CC1	0	-	0	0
CC1(C(=O)NC(=S)NNC(=O)c2ccncc2)CCCCC1	0	0	5µM	13µM
CC(C)c1ccc(S(=O)(=O)/N=C2\C=C(NS(=O)(=O)c3ccccc3)C(=O)c3ccccc32)cc1	0	-	0	0
NC(=O)c1ccccc1N/C=C/C(=O)c1ccc(Cl)cc1	0	0	1.41µM	1.58µM
Cc1ccc(O)c(-c2cc(-c3ccccc3C)[nH]n2)c1	0	0	11.2µM	11.2µM
O=C(CSc1ccccc1)Nc1nc2ccccc2[nH]1	0	0	13µM	?
CCOC(=O)c1ccc(NC(=O)N2CCN(c3cccc(OC)c3)CC2)cc1	0	0	0	0
Cc1ccc(NC(=S)N(CCN2CCCCC2)Cc2ccco2)cc1Cl	0	0	14µM	?
O=C(COc1ccccc1)NC(=S)N1CCc2ccccc21	0	0	1.3µM	2.5µM
CCN(CC)CCOc1ccc2c(c1)C(=NO)c1cc(OCCN(CC)CC)ccc1-2	0	?	0	0
COc1ccc2oc(C(=O)NCCN3CCOCC3)c(C)c2c1OC	0	-	0	0
CCC(C)NC(=S)NNC(=O)c1ccncc1 (stereo not drawn)	0	0	3.2µM	13µM
COc1cccc(-c2nnc(-c3ccc(C(F)(F)F)cc3)o2)c1	0	?	0	0
SMILES	B2AR arrestin	NPSR antag	RORg inh	Gal4-VP16 FLuc
CC(C)(C)CC(C)(C)c1ccc(OCCO)cc1	-	-	0	?
COc1c(O)ccc(/C=N/NC(=O)c2ccc3c(c2)OCCO3)c1[N+](=O)[O-]	0	0[7.67 µM]	1.12µM	1.58µM
Fc1ccc(CNC(=S)Nc2ccccc2F)cc1	0	-	?	?
Cc1cc[n+](C(C)C(=O)c2ccc(-c3ccccc3)cc2)cc1 (stereo not drawn)	0	0	?	10µM
COc1ccccc1NCC(=O)N/N=C/c1cccnc1	0	0	0	0
Cc1ccc(NC(=S)N/N=C/c2ccc(OCCC(C)C)cc2)c(C)c1	0	?	6.3µM	3.2µM
Cc1ccc(Cl)cc1NC(=S)N1CCCCCC1	0	-	10µM	?

Source: PubChem BioAssay
